# Screening data from PubChem BioAssay.
# PNC inhibitor – blocks assembly of the perinucleolar compartment; PC3M PTB-GFP, PNC prevalence imaging, 16 h; hits give low values; activity change (PNC), negative = inhibition, % at 10 µM; 3.1% of 140,000 active;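 active = readout at or below -70, meaning at least 70% loss of cells showing the perinucleolar compartment, a nuclear body marking cancer cells; inconclusive = readout between -30 and a set limit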;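 also: plate controls were DMSO wells for no effect and camptothecin positive control wells for full effect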
#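 PC3M cells stably expressing PTB-GFP, 750–1000 cells/well, treated 16 h at 37 °C with compound (23 nl of library stock), in duplicate. After paraformaldehyde fixation and Hoechst stain, imaged at 20x; PNC prevalence scored by image analysis.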
# JMJD2E inh – JMJD2E (human) inhibition | B2RXH2 | JMJD2E catalytic domain, FDH-coupled NADH fluorescence (FDH is formaldehyde dehydrogenase) | Potency, µM (top dose mostly 57.1 µM), for inactives: top-dose activity change, negative = inhibition, hits mostly inhibitors | 1.6% of 230,000 active | AID 2147;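 also: potency is read from the fitted curve at half-maximal effect; 0% = wells with enzyme and -100% = buffer wells without enzyme; nearly all actives have a fitted effect of over 50% in size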
# Target sequence (B2RXH2 1-337 limits assumed): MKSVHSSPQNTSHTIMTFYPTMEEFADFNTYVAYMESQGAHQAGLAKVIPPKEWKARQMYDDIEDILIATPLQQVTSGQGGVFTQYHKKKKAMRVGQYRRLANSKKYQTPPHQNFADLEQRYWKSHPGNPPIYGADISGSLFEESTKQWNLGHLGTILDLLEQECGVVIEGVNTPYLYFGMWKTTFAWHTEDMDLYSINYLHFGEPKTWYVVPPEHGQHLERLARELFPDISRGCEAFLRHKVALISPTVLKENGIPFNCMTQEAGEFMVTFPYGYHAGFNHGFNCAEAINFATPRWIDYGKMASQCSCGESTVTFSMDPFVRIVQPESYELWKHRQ
# ALDH1A1 block – inhibitors of human aldehyde dehydrogenase 1A1. P00352. Purified ALDH1A1, NADH fluorescence, propionaldehyde substrate. Potency, µM (series often up to 75.3 µM), for the others: at the highest dose activity, negative = inhibition, usual class: inhibitors. 7.3% of 220,000 active. AID 1030;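 also: potency is read from the fitted curve at half-maximal effect; plate controls were no enzyme wells and a reference inhibitor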
# HPGD block – blocks human HPGD enzyme activity. P15428. purified HPGD, NADH fluorescence kinetic, PGE2 substrate. Potency, µM, for the others: at the top dose activity change, negative = inhibition, actives largely listed as inhibitors. 4.3% of 150,000 active; also: potency is read from the fitted curve at half-maximal effect
# Target sequence (P15428 whole entry, looked up): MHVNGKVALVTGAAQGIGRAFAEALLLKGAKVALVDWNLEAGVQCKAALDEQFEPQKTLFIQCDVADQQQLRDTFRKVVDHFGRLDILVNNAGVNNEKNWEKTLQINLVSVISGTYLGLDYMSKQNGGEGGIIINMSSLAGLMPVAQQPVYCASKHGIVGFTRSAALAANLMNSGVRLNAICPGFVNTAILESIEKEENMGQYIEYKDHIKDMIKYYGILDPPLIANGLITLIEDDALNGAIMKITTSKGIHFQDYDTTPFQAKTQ
#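 20 nM HPGD preincubated 15 min at room temperature with compound in 50 mM Tris-HCl pH 8, 0.01% Tween 20. Started with 1 mM NAD+ and 30 uM prostaglandin E2; NADH fluorescence (360/450 nm) read 5 times over 30-s intervals, last minus first.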
# Numbers without * were called inactive; ? = inconclusive; / = no result shown; ! = not active in a repeat; [ ] = dose if it differs, or a comment. Rows were chosen to be rich in hits. Some 11% of all compounds tested hit in one or more screens of this group. Unless noted, calls follow the shape of the dose curve; as a rule, active = well fitted inhibition curve with a large enough effect (not every such curve was filed as active); inconclusive = small, poorly fitted or top-dose-only effect, or another doubt; inactive = no such curve, though single readings can be large or run the other way. Unless noted, % is scaled to controls: 0 for no effect and ±100 for the full control effect.
SMILES,PNC inhibitor,JMJD2E inh,ALDH1A1 block,HPGD block
CC1CN(C(=O)C2CC2)C(C)CN1C(=O)C1CC1 (stereo not given),?,-8%,1%,-13%
COc1ccccc1CCNC(=O)Cc1cccs1,/,6%,/,/
Fc1ccc(NC(=S)Nc2cc(-c3ccccc3)[nH]n2)cc1Cl,/,-11%,1.4µM*,/
CCN(CCCNC(=O)COc1cc(=O)n(CC)c2ccccc12)c1ccccc1,-100*,0%,1%,-12%
CCCn1nnnc1NC(=O)CSc1ccc(Cl)cc1,-27,4%,6%,16µM*
O=C(CN1CCOCC1)NC1CC2CCC1C2 (stereo not given),?,4%,25µM*,-10%
Cc1ccc(NC(=O)N2CCCCC2)cc1NC(=O)N1CCCCC1,/,11%,15%,/
O=C(CNc1ccc(Br)cc1)c1ccc(O)cc1,/,-2%,11µM*,/
CCCC(C(=O)O)N1C(=O)/C(=C2\C(=O)N(C)c3ccccc32)SC1=S (stereo not given),7,-2%,-12%,25µM*
O=C(C1CC(c2ccccc2O)=NO1)N1CCCCC1 (stereo not given),?,1%,?,7.9µM*
CCN(CC)C(=O)CSc1ncnc2c1nnn2-c1ccc(OC)cc1,0,1%,4µM*,-15%
Cc1ccc(C(=O)/C=C/c2ccc(-c3ccccc3[N+](=O)[O-])o2)cc1,-6,-19%,?,-17%
COc1ccccc1N1CCN(C(=O)CCCCCn2c(=O)[nH]c3ccsc3c2=O)CC1,/,6%,-3%,/
Cc1cc(C(=O)OCC(N)=O)c(C)n1-c1ccccc1,/,-22%,1%,/
COc1ccc(C2C(C#N)=C(N)Oc3cc(C)n(Cc4ccco4)c(=O)c32)cc1 (stereo not given),25,7%,?,3%
CCC(c1nnnn1CCOC)N1CCN(C(=O)c2ccco2)CC1 (stereo not given),-24,1%,?,-5%
CC(Cc1ccccc1)NC(=O)CSc1nc2nc3c(cc2c(=O)n1-c1ccccc1)COC(C)(C)C3 (stereo not given),-22,-4%,1.6µM*,-9%
NCS(=O)(=O)O,/,/,1%[13.5 µM],-8%
O=C(Nc1ccc(C2CC2(Cl)Cl)cc1)c1ccccc1Br (stereo not given),-20,1%,7%,16µM*
Cc1ccccc1-n1c(=O)cc(N2CCc3ccccc32)[nH]c1=O,-108*,-14%,?,-21%
O=C(Nc1ccc(OCc2ccccc2)cc1)Nc1ccccc1C(=O)NCCCN1CCOCC1,/,-45%,0%,/
COc1ccc(C)cc1NC(=O)c1ccc([N+](=O)[O-])cc1[N+](=O)[O-],/,8%,11%,/
Cc1cccc(-c2cc3nc4c(c(NCc5ccco5)n3n2)CCCC4)c1,-4,?,?,?
Oc1ccc2ccccc2c1CNc1cnc2ccccc2c1,7,?,?,?
CC(C)(C)SCCNC(=O)/C=C/c1cccc([N+](=O)[O-])c1,29,4%,14µM*,-7%
SMILES,PNC inhibitor,JMJD2E inh,ALDH1A1 block,HPGD block
COc1ccc(C(=O)N2CCC3(CCCN(C(=O)Nc4cccc(F)c4)C3)CC2)cc1,/,/,3%,-7%
CCC(C)NC(=O)COC(=O)c1csc2c1CCCC2 (stereo not given),7,-1%,-13%,25µM*
CCOC(=O)C(C(=O)OCC)C1CS(=O)(=O)CC1C(C(=O)OCC)C(=O)OCC (stereo not given),9,4%,-6%,6%
CCOc1ccccc1NC(=S)/C(=C(\[O-])c1ccc2c(c1)OCCO2)[n+]1ccc(CC)cc1,36,?,20µM*,?
CC(=O)NS(=O)(=O)c1ccc(NC(=O)/C=C/c2ccc(C)o2)cc1,/,?,13µM*,/
COc1ccccc1-n1cnnc1SCC(=O)Nc1ncc(Cl)cc1Cl,?,6%,4.5µM*,-4%
CCOC(=O)c1c(C)n(C(=O)c2ccco2)c(=O)n1C(=O)c1ccco1,22,-4%,10%,22µM*
CCN(CC(=O)Nc1ccc([N+](=O)[O-])cc1OC)c1ccccc1,-17,4%,?,-4%
CCN(CC)CCNC(=O)c1ccc(Cc2nc3ccccc3[nH]2)cc1,/,/,11%,0%
O=C(O)CCNC(=O)c1ccc(NC(=O)Cc2ccc(Cl)cc2)cc1,/,4%,7%,/
CCOc1ccc(NC(=O)CN2CCN(CC(=O)Nc3ccc(C(=O)OC)cc3)CC2)cc1,15,-6%,7.1µM*,-13%
CC1CCCCN1C(=O)/C(=C\c1ccccc1)c1ccccc1 (stereo not given),28,1%,-5%,14µM*
Cc1ccc2c(c1)C(=O)C(=O)N2CCCOc1ccccc1C,/,?,-3%,/
CCCc1n[nH]c2c1/C(=N/O)CC(c1ccccc1)C2 (stereo not given),?,0%,5%,7.1µM*
C#CCNC(=O)C1=C[C@@H](c2coc3ccccc3c2=O)C[C@@H](OCCCCO)O1,/,-5%,10µM*,/
CCOC(=O)N1CCN(C(=O)CSCc2nc(-c3ccccc3F)oc2C)CC1,39,1%,22µM*,-19%
O=C(NCC1CCCO1)c1cc(C(=O)C2CCCCC2)c[nH]1 (stereo not given),/,1%,-1%,/
Oc1cc2c(cc1O)[C@H]1c3ccc(O)c(O)c3OC[C@@]1(O)C2,/,3.5µM*,-12%,13µM*
NC(C(=O)O)C(CC(=O)O)c1ccc(Cl)cc1 (stereo not given),/,/,0%,/
O=C(COc1ccccc1)NNC(=S)NC(=O)c1ccccc1,/,-8%,22µM*,/
O=S1(=O)C=C(Sc2nc3ccccc3s2)c2ccccc21,?,?,14µM*,?
CCN(CC)S(=O)(=O)c1cccc(NC(=O)COc2ncnc3sccc23)c1,/,0%,2%,/
C/C(=N\NC(=O)c1ccc(NS(=O)(=O)c2cccs2)cc1)c1ccc(O)cc1O,/,13µM*,?,/
Cc1[nH]c(=O)[nH]c(=O)c1S(=O)(=O)N1CCCC(C(=O)N2CCN(c3ccccc3Cl)CC2)C1 (stereo not given),-17,3%,3%,-25%
CC(C)c1ccc(C(=O)CSc2n[nH]c(-c3ccncc3)n2)cc1,?,2%,?,-18%
SMILES,PNC inhibitor,JMJD2E inh,ALDH1A1 block,HPGD block
O=C(Nc1ccc(C(=O)N2CCCC2)cc1)c1ccc2c(c1)OCO2,-17,-2%,?,6.3µM*
Clc1ccc2oc3c(Cl)ncnc3c2c1,-20,-5%,?,-17%
COc1ccc(-c2cc(C(F)(F)F)c(C#N)c(SCC(=O)Nc3ccc(C)cc3)n2)cc1,48,?,0%,?
Fc1cccc(C[n+]2csc3ccccc32)c1,32,?,0.35µM*,4µM*
Cc1c(N/N=C(\C#N)C(=O)c2ccccc2)c(=O)n(-c2ccccc2)n1C,9,2%,?,-23%
N=C1Sc2ccccc2C2=NCCCN12,/,?,10µM*,2.2µM*
COc1ccc(-c2nc(C#N)c(NCCCn3ccnc3)o2)cc1OC,20,?,?,?
CCOC(=O)/C(=N\Nc1ccccc1)S(=O)(=O)c1ccccc1,?,-6%,16µM*,14µM*
COc1ccc(NC(=O)CSc2nnc(-c3ccccc3)n2Cc2ccco2)c(OC)c1,16,2%,?,-12%
